Screens as filed in PubChem.
Rows were chosen to be rich in hits. Some 18% of all compounds tested hit in one or more screens of this group.
Gal4-VP16 FLuc: Gal4-VP16 reporter inhibition counter-screen; Drosophila S2 Gal4-VP16 UAS-luciferase, luminescence, 20 h; Potency, µM (series often up to 53.6 µM), for inactives: at the top dose activity, negative = inhibition, hits mostly inhibitors; 310,000 tested, 3.5% active; AID 2546;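 also: Gal4-VP16 expression switched on by copper sulfate through the metallothionein promoter; potency is read from the fitted curve at half-maximal effect; nearly all actives have a fitted effect of over 50% in size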
RORgamma inh: blocks mouse ROR gamma transcriptional activity | P51450 | Drosophila S2 Gal4-RORgamma UAS-luciferase reporter, 20 h | Potency, µM (titrated, usually from 53.6 µM), for inactives: top-dose activity change, negative = inhibition, hits mostly inhibitors | 310,000 tested, 5.4% active | AID 2551; also: potency is read from the fitted curve at half-maximal effect; nearly all actives have a fitted effect of over 60% in size
Target sequence (P51450 whole entry, looked up, the tested form may be a part): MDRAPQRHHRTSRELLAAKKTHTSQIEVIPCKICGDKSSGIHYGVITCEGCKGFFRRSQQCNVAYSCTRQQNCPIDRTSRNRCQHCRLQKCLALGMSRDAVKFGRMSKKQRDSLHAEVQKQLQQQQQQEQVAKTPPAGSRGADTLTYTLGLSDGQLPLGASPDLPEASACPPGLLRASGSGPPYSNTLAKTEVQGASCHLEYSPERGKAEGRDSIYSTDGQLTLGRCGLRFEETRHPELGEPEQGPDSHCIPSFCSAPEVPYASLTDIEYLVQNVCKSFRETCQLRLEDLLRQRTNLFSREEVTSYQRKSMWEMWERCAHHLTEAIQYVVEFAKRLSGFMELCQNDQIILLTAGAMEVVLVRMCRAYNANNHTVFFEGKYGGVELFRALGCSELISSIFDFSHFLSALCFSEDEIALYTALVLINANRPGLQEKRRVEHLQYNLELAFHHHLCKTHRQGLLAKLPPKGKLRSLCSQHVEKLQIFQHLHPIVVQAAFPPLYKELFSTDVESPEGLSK
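In this cell-based reporter format, copper sulfate (700 uM final) drives Gal4–ROR gamma fusion expression from a metallothionein promoter in Drosophila Schneider cells; compounds preincubated 1 hr, reporter read after 20 hr at ambient temperature.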
TDP1 cell CPT: growth inhibition of DT40 Tdp1-/-;hTDP1 cells with camptothecin (screen for TDP1 inhibitors) | Potency, µM (titrated, usually from 46.2 µM), for the others: at the top dose activity change, negative = growth inhibition, actives largely listed as inhibitors | AID 686979 | 420,000 tested, 12% active | chicken DT40 Tdp1-/-;hTDP1 cells + 20 nM CPT, ATP luminescence, 48 h; also: potency is read from the fitted curve at half-maximal effect; nearly all actives have a fitted effect of over 55% in size
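Cell growth measured by CellTiter-Glo luminescence after a minimum 48 h, 37 C compound exposure with 20 nM CPT in Tdp1-knockout DT40 cells stably expressing hTDP1, seeded 400/well; qHTS titration format.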
IL1B secr inh: inflammasome signaling inhibition, IL-1 beta readout; THP-1 LPS/ATP IL-1B secretion, AlphaLISA, 16 h; stronger effect = lower value; activity change, % at 57.5 µM; 360,000 tested, 4.7% active; in the data active = activity change below about -50%; inconclusive = mostly about -30% to -49%
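Secreted IL-1B measured by AlphaLISA bead assay after 16 h compound exposure of THP-1 cells; compounds (final up to 57.5 uM) added 1 h before LPS (250 ng/mL) and ATP (1.25 mM) stimulation; lower signal means less secretion.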
DT40 TDP1 no CPT: qHTS for Inhibitors of human tyrosyl-DNA phosphodiesterase 1 (TDP1): qHTS in cells in absence of CPT. DT40 Tdp1-/- hTDP1 cells, no CPT, ATP luminescence, 48 h. Potency, µM (series often up to 46.2 µM), for the others: at the highest dose activity change, negative = growth inhibition, most hits filed as inhibitors. 420,000 tested, 15% active. AID 686978, 2013; also: potency is read from the fitted curve at half-maximal effect; nearly all actives have a fitted effect of over 55% in size
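Growth of hTDP1-complemented DT40 Tdp1-knockout cells is measured by ATP luminescence after at least 48 hr compound exposure at 37 °C, with DMSO substituting for the 20 nM CPT used in the parallel screen.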
LDHA block: LDHA (human) enzyme inhibition; P00338; purified LDHA, NADH/diaphorase-resazurin fluorescence; stronger effect = lower value; activity change, % (values are at about 110 or 230 µM); 480,000 tested, 0.15% active; in the data active = activity change below about -30%; inconclusive = mostly about -25% to -30%;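 also: plate controls were DMSO wells for no effect and wells without enzyme for full effect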
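LDH5 2 nM; NADH 0.06 mM, pyruvate 0.2 mM; 200 mM Tris pH 7.4, EDTA, Tween-20; 5 min RT. Detection: diaphorase 0.133 mg/mL + resazurin 37 µM, fluorescence ex540/em590 at 0 and 20 min; normalized to enzyme-free and DMSO wells.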
An asterisk follows results filed as active; ? = inconclusive; · = not tested or not shown; [ ] = remark or other dose. Unless noted, calls follow the shape of the dose curve; as a rule, active = well fitted curve in the direction sought with a large enough effect; inconclusive = small, poorly fitted or top-dose-only effect, or another doubt; inactive = no such curve, though single readings can be large; an effect the other way counts as inactive or inconclusive. Unless noted, % is scaled to controls: 0 for no effect and ±100 for the full control effect.

SMILES	Gal4-VP16 FLuc	RORgamma inh	TDP1 cell CPT	IL1B secr inh	DT40 TDP1 no CPT	LDHA block
O=C(CSc1nnc(Cc2ccccc2)o1)Nc1ccc(F)cc1	·	·	·	·	·	3
Cc1nn(-c2ccccc2)c(N)c1N=Nc1ccccc1	-6%	-38%	?	-68*	21µM*	-5
CC1CCN(C(=O)CCc2ccc(Oc3cc([N+](=O)[O-])cc([N+](=O)[O-])c3)cc2)CC1	2%	-16%[10 µM]	?	-57*	?	-3
O=c1[nH]c(=O)c2nc(-c3ccc(Cl)cc3)cnc2[nH]1	0%	28%	-23%	-5	?	-10
CC(O)CNc1nc2sc3c(c2c(=O)n1CCc1ccccc1)CCCCC3 (stereo not drawn)	?	?	23µM*	-82*	16µM*	6
Cc1coc(C)c1C(=O)CC1(O)C(=O)N(CCc2ccccc2)c2ccccc21 (stereo not drawn)	-16%	?	?	-2	?	12
CCOC(=O)c1c(-c2ccccc2)csc1NC(=O)c1cc(S(=O)(=O)N2CCOCC2)ccc1C	-11%	-10%	7.3µM*	-7	?	-5
COc1ccc(C(=O)CSC2=C(C#N)C3(CCCCC3)C(C#N)=C(N)N2)cc1	-2%	28%	?	-12	16µM*	-9
CCCn1nc(C(=O)OCC(=O)NCc2ccc(F)cc2)c2ccccc2c1=O	·	·	·	·	·	-10
O=C(O)c1cc(C2CC2)nc2c1c(=O)[nH]c(=O)n2C1CC1	·	·	·	·	·	-6
CCn1c(N2CCN(C(=S)NCC(C)C)CC2)nc2ccccc21	10%[0.365 µM]	29%	?	-54*	-22%	-8
O=C(Nc1nccs1)c1ccc(Br)c(S(=O)(=O)N2CCOCC2)c1	?	13µM*	-1%	9	?	-9
Cc1ccc(C(=O)COC(=O)c2ccccc2O)s1	·	·	·	·	·	2
O=C(CCc1ccccc1Cl)NC1CCN(C2CC2)C1 (stereo not drawn)	·	·	·	·	·	-5
COc1cc(OC)c(NC(=O)Cn2nc(-c3ccc(C)cc3)ccc2=O)cc1Cl	·	·	·	·	·	11
Cn1c(=O)c2c(ncn2CC(=O)N2CC(C(=O)N3CCCCC3)Oc3ccccc32)n(C)c1=O (stereo not drawn)	·	·	·	·	·	-1
Cc1ccc(S(=O)(=O)N(C)C)cc1NC(=O)CCCNC(=O)c1ccc(Cl)cc1	4%	10%	4%	-6	-3%	-1
Cc1cc(CC(C)C)n(-c2nc3ccccc3c(=O)n2OCc2ccccc2)n1	?	1.6µM*	?	-12	?	2
CCOC(=O)c1c(-c2cccs2)csc1N	1%	4%	2%	-5	3%	23
O=C(N/N=C/c1ccc([N+](=O)[O-])o1)c1ccc(O)cc1	13µM*	11µM*	2.9µM*	63	2.9µM*	-4
COc1ccc(-c2onc(C)c2C)cc1S(=O)(=O)N1c2ccccc2CC1C (stereo not drawn)	·	·	23µM*	·	?	-5
CCCS(=O)(=O)Nc1ccc(Nc2c3ccccc3nc3ccccc23)c(OC)c1	·	·	0.16µM*	-94*	0.16µM*	9
CCC(CNC(=O)c1cc2ccccc2oc1=O)c1ccccc1 (stereo not drawn)	·	·	·	·	·	7
O=C(COC(=O)CCc1c[nH]c2ccccc12)NCC(F)(F)F	·	·	·	·	·	4
CCOc1ccc(NC(=O)NCc2c(-n3cccc3)sc3c2CCCC3)cc1	·	·	-4%	·	-15%	-6
SMILES	Gal4-VP16 FLuc	RORgamma inh	TDP1 cell CPT	IL1B secr inh	DT40 TDP1 no CPT	LDHA block
COCc1cc(C)nc(SCC(=O)Nc2cccc(C)c2C)c1C#N	4%[0.365 µM]	-13%	-21%	17	-5%	-2
NS(=O)(=O)c1cccc(NC(=O)CNC(=O)CC23CC4CC(CC(C4)C2)C3)c1	-5%	-2%	-8%	13	17%	-7
Cc1cccc(Nc2nc(-c3c(C)nc4ccccn34)cs2)c1	?	13µM*	13µM*	-96*	11µM*	10
Cc1sc2ncnc(SCC(=O)NCC3CCCO3)c2c1C (stereo not drawn)	·	·	0.26µM*	30	5.2µM*	0
Cc1sc(N)c(C#N)c1-c1ccccc1	·	·	·	·	·	8
O=S(=O)(Cc1cc(NCc2ccccc2)nc(-c2ccccn2)n1)c1ccccc1	?	4.5µM*	4.6µM*	39	4.6µM*	-19
CCOC(=O)c1sc2ccc(S(=O)(=O)N3CC(C)CC(C)C3)cc2c1N (stereo not drawn)	-1%	?	?	18	13µM*	-3
